Laboratory results as given in the supplement of paper PMC10849652.
About 7,900 targets were measured; listed, in parts, are those with a hit and a random draw of the rest. About 0.6% of all pairs of compound and target were hits.

Experiments:
Assay in all cases: log2 fold change, soluble protein after heating vs DMSO (PISA); higher = thermal stabilisation; K562 cells, 10 uM, 30 min; active = over 0.2 and 3.5 SD of the protein, either way, in both replicates (recomputed)
[1] = compound: C1=CC=C(C=C1)[C@H](COC2=CC3=C(C=C2)NC(=O)N3)NC(=O)C4=CC=CN(C4=O)CC5=CC(=C(C=C5)F)F
Summary of the method: (§1)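 Soluble protein was quantified by TMTpro 16plex LC-MS/MS after channel sums were equalised. It was obtained as the supernatant after 21,000xg for 90 min from pooled aliquots of K562 cells (2×10^6 cells/mL, 10 μM compound, 30 min) heated for 3 min across 48°C-58°C and extracted in PBS with 0.5% NP-40 at 4°C. Thermal stability values are relative to control samples and come from duplicates. They are given as log2 fold changes.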

[2] = compound: CC1=C(SC2=C1C(=N[C@H](C3=NN=C(N32)C)CC(=O)N)C4=CC=C(C=C4)Cl)C
Summary of the method: as §1

[3] = compound: CC1=C2C(=CC=C1)N=C(N(C2=O)C3=CC=CC=C3C)CN4C=NC5=C(N=CN=C54)N
Summary of the method: as §1

[4] = compound: Cc1sc2c(c1C)C(c1ccc(Cl)cc1)=N[C@@H](CC(=O)OC(C)(C)C)c1nnc(C)n1-2
Summary of the method: as §1

[5] = compound: c1ccc([C@@H]2C[C@H]2NC2CCNCC2)cc1
Summary of the method: as §1

Measured: log2 fold change

BCL9L (UniProt Q86UU0)
Sequence of UniProt Q86UU0 (Q86UU0 whole entry, looked up): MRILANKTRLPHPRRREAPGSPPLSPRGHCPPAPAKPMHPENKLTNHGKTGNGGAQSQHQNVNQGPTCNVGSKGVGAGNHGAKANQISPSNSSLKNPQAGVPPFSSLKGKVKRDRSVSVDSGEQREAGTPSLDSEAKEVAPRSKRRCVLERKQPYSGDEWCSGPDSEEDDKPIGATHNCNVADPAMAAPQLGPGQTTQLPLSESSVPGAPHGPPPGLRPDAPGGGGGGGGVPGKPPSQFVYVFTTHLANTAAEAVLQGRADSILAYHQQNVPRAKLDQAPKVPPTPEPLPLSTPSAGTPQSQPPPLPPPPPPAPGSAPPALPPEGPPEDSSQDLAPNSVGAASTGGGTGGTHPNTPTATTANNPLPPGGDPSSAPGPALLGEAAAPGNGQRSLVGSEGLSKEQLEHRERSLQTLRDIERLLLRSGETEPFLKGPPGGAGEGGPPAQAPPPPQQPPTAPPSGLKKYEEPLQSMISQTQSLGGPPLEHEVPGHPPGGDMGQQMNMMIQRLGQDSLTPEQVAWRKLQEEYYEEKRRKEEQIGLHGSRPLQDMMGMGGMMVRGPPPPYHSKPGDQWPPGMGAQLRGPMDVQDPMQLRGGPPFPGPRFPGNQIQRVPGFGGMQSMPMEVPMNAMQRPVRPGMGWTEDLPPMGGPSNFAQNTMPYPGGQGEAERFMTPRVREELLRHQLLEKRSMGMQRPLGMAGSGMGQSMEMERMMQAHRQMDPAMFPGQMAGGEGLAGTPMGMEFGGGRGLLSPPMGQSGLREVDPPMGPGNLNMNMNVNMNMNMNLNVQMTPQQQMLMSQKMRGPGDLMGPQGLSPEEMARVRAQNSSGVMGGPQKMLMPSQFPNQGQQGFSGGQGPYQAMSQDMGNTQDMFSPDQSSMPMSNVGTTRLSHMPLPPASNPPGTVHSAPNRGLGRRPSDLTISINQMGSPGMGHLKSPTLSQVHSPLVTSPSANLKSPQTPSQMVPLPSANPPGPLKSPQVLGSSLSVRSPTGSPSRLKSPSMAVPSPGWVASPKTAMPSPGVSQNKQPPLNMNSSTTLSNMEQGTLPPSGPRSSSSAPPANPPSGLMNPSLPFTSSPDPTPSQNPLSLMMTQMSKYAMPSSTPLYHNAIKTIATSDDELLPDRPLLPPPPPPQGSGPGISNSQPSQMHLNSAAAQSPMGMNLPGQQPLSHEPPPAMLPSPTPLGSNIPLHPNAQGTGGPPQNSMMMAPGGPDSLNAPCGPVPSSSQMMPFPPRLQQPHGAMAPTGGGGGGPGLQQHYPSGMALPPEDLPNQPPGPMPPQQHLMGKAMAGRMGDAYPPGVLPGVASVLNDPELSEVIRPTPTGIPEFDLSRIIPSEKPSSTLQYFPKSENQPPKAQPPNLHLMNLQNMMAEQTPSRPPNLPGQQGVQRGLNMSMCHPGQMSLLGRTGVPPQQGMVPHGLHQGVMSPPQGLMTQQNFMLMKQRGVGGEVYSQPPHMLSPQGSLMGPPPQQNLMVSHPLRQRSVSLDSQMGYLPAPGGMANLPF
inactive: [1] 0.001 | [2] -0.028 | [3] 0.019 | [4] 0.051 | [5] 0.05

AMFR (UniProt Q9UKV5)
Sequence of UniProt Q9UKV5 (Q9UKV5 whole entry, looked up): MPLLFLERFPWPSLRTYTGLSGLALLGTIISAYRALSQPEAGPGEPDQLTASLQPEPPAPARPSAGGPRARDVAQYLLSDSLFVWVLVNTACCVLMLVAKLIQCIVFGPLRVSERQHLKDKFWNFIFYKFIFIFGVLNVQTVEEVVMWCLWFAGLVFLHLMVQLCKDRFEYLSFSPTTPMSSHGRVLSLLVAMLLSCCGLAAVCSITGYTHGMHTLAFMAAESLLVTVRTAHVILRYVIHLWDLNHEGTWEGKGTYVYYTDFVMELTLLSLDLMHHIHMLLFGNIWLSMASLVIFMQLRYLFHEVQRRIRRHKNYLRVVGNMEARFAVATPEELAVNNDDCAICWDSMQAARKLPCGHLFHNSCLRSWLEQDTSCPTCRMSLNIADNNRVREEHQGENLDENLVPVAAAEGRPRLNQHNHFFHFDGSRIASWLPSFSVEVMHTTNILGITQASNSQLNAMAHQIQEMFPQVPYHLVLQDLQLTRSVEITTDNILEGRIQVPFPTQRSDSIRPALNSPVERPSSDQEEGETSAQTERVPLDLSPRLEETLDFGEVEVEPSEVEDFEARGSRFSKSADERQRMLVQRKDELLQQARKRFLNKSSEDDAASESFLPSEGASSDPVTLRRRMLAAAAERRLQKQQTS
inactive: [1] -0.043 | [2] -0.004 | [3] 0.023 | [4] 0.024 | [5] -0.046

ACSF3 (UniProt Q4G176)
Sequence of UniProt Q4G176 (Q4G176 whole entry, looked up): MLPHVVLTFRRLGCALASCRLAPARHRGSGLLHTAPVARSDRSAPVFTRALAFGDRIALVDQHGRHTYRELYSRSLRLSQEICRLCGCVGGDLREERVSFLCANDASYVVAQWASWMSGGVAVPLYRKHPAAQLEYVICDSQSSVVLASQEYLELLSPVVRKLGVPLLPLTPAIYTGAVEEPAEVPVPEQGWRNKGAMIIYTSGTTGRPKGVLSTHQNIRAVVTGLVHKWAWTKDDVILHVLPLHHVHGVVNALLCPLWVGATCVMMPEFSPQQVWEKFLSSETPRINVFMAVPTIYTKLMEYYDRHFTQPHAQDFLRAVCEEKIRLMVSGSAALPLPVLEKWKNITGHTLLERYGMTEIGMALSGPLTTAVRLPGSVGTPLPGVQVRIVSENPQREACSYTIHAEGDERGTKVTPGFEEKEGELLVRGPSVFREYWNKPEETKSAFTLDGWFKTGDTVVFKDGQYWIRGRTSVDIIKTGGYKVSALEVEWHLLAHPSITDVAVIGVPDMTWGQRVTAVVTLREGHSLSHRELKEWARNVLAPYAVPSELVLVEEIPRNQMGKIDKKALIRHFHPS
inactive: [1] 0.037 | [2] 0.086 | [3] 0.12 | [4] -0.067 | [5] 0.063

ATIC (UniProt P31939)
Sequence of UniProt P31939 (P31939 whole entry, looked up): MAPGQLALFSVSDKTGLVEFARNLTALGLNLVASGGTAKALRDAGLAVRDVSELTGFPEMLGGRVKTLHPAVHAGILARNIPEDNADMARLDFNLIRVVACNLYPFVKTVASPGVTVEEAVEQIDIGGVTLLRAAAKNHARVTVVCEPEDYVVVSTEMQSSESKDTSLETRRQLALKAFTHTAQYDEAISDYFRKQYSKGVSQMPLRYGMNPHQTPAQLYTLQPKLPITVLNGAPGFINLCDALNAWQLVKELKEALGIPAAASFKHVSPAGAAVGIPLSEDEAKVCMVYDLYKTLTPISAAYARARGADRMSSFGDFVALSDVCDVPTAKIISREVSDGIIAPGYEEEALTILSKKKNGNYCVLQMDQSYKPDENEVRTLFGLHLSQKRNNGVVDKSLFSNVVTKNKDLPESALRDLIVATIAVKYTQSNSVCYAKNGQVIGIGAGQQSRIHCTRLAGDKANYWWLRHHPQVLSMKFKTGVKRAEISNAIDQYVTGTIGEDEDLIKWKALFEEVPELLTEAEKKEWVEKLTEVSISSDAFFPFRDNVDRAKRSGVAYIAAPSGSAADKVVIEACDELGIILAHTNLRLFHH
inactive: [1] -0.023 | [2] 0.039 | [3] 0.073 | [4] -0.041 | [5] -0.012

ABCA3 (UniProt Q99758)
inactive: [1] 0.239 | [2] 0.002 | [3] -0.05 | [4] 0.02 | [5] -0.035

ACSL4 (UniProt O60488)
Sequence of UniProt O60488 (O60488 whole entry, looked up): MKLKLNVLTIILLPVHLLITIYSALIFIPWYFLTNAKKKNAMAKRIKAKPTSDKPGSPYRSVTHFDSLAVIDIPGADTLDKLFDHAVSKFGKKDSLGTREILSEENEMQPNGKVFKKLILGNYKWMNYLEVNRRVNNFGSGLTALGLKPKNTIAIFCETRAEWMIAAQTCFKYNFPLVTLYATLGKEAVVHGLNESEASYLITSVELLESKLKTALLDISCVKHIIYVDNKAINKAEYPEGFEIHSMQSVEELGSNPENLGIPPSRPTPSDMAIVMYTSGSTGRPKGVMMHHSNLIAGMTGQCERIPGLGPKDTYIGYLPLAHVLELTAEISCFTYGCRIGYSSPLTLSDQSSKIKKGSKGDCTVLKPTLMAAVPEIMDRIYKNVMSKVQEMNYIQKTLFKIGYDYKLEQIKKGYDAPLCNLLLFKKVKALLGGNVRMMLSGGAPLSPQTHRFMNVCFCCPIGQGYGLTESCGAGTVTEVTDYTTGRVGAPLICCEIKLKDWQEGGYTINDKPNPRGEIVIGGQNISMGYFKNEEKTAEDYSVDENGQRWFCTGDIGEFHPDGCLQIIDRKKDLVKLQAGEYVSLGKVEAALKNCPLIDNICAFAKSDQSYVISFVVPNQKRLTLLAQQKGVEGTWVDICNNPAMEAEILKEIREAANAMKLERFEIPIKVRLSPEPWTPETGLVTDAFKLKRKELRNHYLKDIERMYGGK
inactive: [1] -0.08 | [2] 0.1 | [3] 0.132 | [4] 0.025 | [5] -0.031

AHCYL1 (UniProt O43865)
inactive: [1] 0.057 | [2] -0.004 | [3] 0.014 | [4] -0.03 | [5] -0.037

BRIP1 (UniProt Q9BX63)
inactive: [1] 0.042 | [2] -0.005 | [3] 0 | [4] -0.042 | [5] 0.122

ADAM15 (UniProt Q13444)
Sequence of UniProt Q13444 (Q13444 whole entry, looked up): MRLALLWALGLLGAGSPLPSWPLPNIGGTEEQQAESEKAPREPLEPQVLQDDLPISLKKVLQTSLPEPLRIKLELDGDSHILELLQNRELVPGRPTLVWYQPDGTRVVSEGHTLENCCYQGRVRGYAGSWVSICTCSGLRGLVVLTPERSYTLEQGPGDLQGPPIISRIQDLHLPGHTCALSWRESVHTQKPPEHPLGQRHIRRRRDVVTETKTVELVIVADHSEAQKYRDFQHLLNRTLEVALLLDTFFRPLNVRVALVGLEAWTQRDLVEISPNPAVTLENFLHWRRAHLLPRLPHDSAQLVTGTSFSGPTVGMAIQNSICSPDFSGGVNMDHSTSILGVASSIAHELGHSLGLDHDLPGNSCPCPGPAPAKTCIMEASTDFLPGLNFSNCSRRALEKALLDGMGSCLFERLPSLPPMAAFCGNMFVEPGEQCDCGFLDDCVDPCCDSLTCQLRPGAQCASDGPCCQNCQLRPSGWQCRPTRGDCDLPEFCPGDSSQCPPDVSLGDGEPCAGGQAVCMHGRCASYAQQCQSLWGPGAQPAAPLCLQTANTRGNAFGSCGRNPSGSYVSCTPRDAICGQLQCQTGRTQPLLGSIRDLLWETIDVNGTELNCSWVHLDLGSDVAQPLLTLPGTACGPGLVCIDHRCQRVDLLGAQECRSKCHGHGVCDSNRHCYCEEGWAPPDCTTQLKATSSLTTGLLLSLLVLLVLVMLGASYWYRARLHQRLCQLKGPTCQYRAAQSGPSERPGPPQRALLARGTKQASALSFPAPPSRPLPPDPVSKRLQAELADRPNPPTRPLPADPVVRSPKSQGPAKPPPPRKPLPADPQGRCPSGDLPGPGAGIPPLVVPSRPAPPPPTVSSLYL
inactive: [1] -0.041 | [2] 0.059 | [3] 0.096 | [4] 0.08 | [5] 0
